# Results published in PubChem BioAssay (NCATS).
# Results filed as inconclusive are left out. Entries that show only a call come without a potency. Calls of active or inactive are those of the source. Unless noted, calls come from the whole dose curve.
# Experiments:
# [1] = molecular target: Peroxisome proliferator-activated receptor delta (Homo sapiens) (UniProt Q03181); experiment: qHTS assay for small molecule agonists of peroxisome proliferator-activated receptor delta signaling (AID 588534)
# Method in brief: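 Cell-based beta-lactamase reporter assay run in agonist mode: cells seeded and incubated 5 hrs at 37 C, compounds added and incubated 18 hrs at 37 C. CCF4 dye fluorescence read after 2 hrs at RT; EC50 and efficacy from Hill fits.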
# [2] = qHTS assay for small molecule antagonists of peroxisome proliferator-activated receptor delta signaling (AID 588535; active = well fitted inhibition curve with a large enough effect in the signal ratio, with a control signal flat, not every such curve was filed as active; the % refers to the signal ratio;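 for max response: cells co-treated with a PPAR-delta agonist as stimulator during compound exposure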); conditions: HEK293T PPARd-UAS-bla, beta-lactamase FRET ratio, 18 h; 460 nm channel
# Method in brief: (§1)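 GeneBLAzer PPAR-delta-UAS-bla HEK293T cells in medium with 2% charcoal/dextran FBS were preincubated 5 hrs at 37 C, then given compounds, incubated 18 hrs at 37 C, and read by CCF4 beta-lactamase fluorescence; IC50 from Hill fits.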
# [3] = molecular target: Peroxisome proliferator-activated receptor delta (Homo sapiens) (UniProt Q03181); experiment: as above
# Method in brief: as §1
# [4] = molecular target: Peroxisome proliferator-activated receptor gamma (Homo sapiens) (UniProt P37231); experiment: qHTS assay for small molecule agonists of peroxisome proliferator-activated receptor gamma signaling (AID 588536; active = well fitted curve in the direction sought with a large enough effect in the signal ratio, with a control signal flat, not every such curve was filed as active; the % refers to the signal ratio)
# Method in brief: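 Test agents, titrated, stimulated HEK293 UAS-bla cells overnight (16 h, 37 C). Substrate CCF4 was then added for two hours at room temperature before fluorescence reading.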
# [5] = molecular target: Peroxisome proliferator-activated receptor gamma (Homo sapiens) (UniProt P37231); experiment: qHTS assay for small molecule antagonists of peroxisome proliferator-activated receptor gamma signaling (AID 588537; active = well fitted inhibition curve with a large enough effect in the signal ratio, with a control signal flat, not every such curve was filed as active; the % refers to the signal ratio;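 note: reporter cells co-stimulated with 50 nM rosiglitazone agonist during compound treatment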)
# Method in brief: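 PPAR-gamma-UAS-bla HEK293 cells (3000/well, 1% charcoal/dextran-stripped FBS) were preincubated 6-6.5 h at 37 C, given titrated compounds, then stimulated with 50 nM rosiglitazone for 16 h. Beta-lactamase activity was read with CCF4 dye; IC50 came from Hill fits.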
# [6] = molecular target: Vitamin D3 receptor (Homo sapiens) (UniProt P11473); experiment: qHTS assay for small molecule antagonists of vitamin D receptor signaling (AID 588541);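 note: receptor activated by calcitriol during compound treatment; series mostly up to about 77 µM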
# Method in brief: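 VDR-UAS-bla HEK293T cells (2000/well, 2% charcoal-stripped FBS) were treated with titrated compounds plus 1-alpha,25-dihydroxyvitamin D3 (50 nM or 3 nM final) for 16 h at 37 C. CCF4 beta-lactamase fluorescence was read; Hill fits gave IC50.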
# [7] = molecular target: Vitamin D3 receptor (Homo sapiens) (UniProt P11473); experiment: qHTS assay for small molecule agonists of vitamin D receptor signaling (AID 588543)
# Method in brief: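 VDR-UAS-bla HEK293T cells, 2000/well, 2% charcoal-stripped FBS; compound titration 16 h at 37 C; CCF4 beta-lactamase ratio read. Normalized to 50 nM 1-alpha,25-dihydroxyvitamin D3 (100%) and DMSO; Hill fit gives EC50, efficacy.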
# [8] = qHTS assay for small molecule agonists of retinoid X receptor alpha signaling (AID 588544); conditions: HEK293T RXRa-UAS-bla, beta-lactamase reporter, 18 h; 530 nm emission
# [9] = molecular target: Retinoic acid receptor RXR-alpha (Homo sapiens) (UniProt P19793); experiment: as above
# [10] = molecular target: Thyroid hormone receptor beta (Homo sapiens) (UniProt P10828); experiment: qHTS assay for small molecule agonists of thyroid hormone receptor beta signaling (AID 588545)
# Method in brief: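 Compounds were tested as agonists in TR-UAS-bla-GripTite HEK 293 cells. After 18 hrs at 37 C, CCF4 substrate was added and fluorescence read after 2 hrs at room temperature.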
# [11] = qHTS assay for small molecule antagonists of retinoid X receptor alpha signaling (AID 588546; active = well fitted inhibition curve with a large enough effect in the signal ratio, with a control signal flat, not every such curve was filed as active; the % refers to the signal ratio;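 note: cells stimulated with 9-cis-retinoic acid as agonist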); conditions: HEK293T RXRa-UAS-bla, beta-lactamase ratio, antagonist mode; measured here: W530 green channel, cytotoxicity proxy
# Method in brief: (§2)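 Beta-lactamase reporter inhibition, read as CCF4 fluorescence ratio (ex 405, em 460/530 nm) after 2 h at RT. HEK293T UAS-bla cells, 2500/well, were stimulated with 9-cis-RA at 500 or 100 nM final alongside test compound for 18 h at 37 C.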
# [12] = molecular target: Retinoic acid receptor RXR-alpha (Homo sapiens) (UniProt P19793); experiment: as above; conditions: HEK293T RXRa-UAS-bla, beta-lactamase ratio, antagonist mode
# Method in brief: as §2
# [13] = molecular target: Thyroid hormone receptor beta (Homo sapiens) (UniProt P10828); experiment: qHTS assay for small molecule antagonists of thyroid hormone receptor beta signaling (AID 588547; active = well fitted inhibition curve with a large enough effect in the signal ratio, with a control signal flat, not every such curve was filed as active; the % refers to the signal ratio;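 note: cells stimulated with 0.4 nM T3 agonist during compound exposure; series mostly up to about 77 µM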); conditions: TR-UAS-bla HEK293, beta-lactamase ratio, antagonist mode, 18 h
# Method in brief: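 TR-UAS-bla GripTite HEK293 cells in 2% charcoal/dextran FBS medium were preincubated 4 h at 37 C, given compound (0.59 nM to 92 uM) plus 0.4 nM T3 (final) for 18 h, then CCF4 for 2 h at RT; Hill fit gave IC50.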
# [14] = qHTS assay for small molecule agonists of the antioxidant response element (ARE) signaling pathway (AID 651741; active = well fitted activation curve with a large enough effect in the signal ratio; the % refers to the signal ratio; note: potency is the fitted concentration of half-maximal effect)
# Method in brief: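 ARE-bla HepG2 cells (beta-lactamase reporter under ARE control) were plated at 2,000 cells/well, preincubated 5 h at 37 C/5% CO2, then treated with DMSO-dissolved compounds for 16 h at 37 C; LiveBLAzer B/G FRET substrate added, fluorescence read after 2 h at room temperature.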
# [15] = qHTS assay for small molecule activators of the p53 signaling pathway (AID 651743; active = well fitted activation curve with a large enough effect in the signal ratio, not every such curve was filed as active; the % refers to the signal ratio; note: series mostly up to about 92 µM); conditions: HCT-116 p53RE-bla, beta-lactamase FRET ratio, 16 h; activation: stronger effect = higher value
# Method in brief: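 p53RE-bla HCT-116 cells with a stably integrated beta-lactamase reporter under p53 response elements were plated, rested 5 hours at 37 C/5% CO2, then exposed to compounds in DMSO for 16 hours at 37 C. LiveBLAzer B/G FRET substrate was read after 2 hours at room temperature.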
# [16] = qHTS assay for small molecule activators of the nuclear factor-kappa B (NF-kB) signaling pathway (AID 651749; active = well fitted activation curve with a large enough effect in the signal ratio; the % refers to the signal ratio; note: series mostly up to about 77 µM); conditions: NF-kB-bla ME-180 cells, beta-lactamase FRET ratio, 16 h; activation: stronger effect = higher value
# Method in brief: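 ME-180 cells stably carrying a beta-lactamase reporter under an NF-kB response element were exposed to compound or DMSO vehicle for 16 hr at 37C, 5% CO2. Pathway activation was read by FRET, since reporter expression disrupts FRET.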
# [17] = qHTS assay for environmental chemicals that activate the Aryl hydrocarbon Receptor (AhR) signaling pathway (AID 651777; active = well fitted curve in the direction sought with a large enough effect; an effect the other way counts as inactive or inconclusive; note: nearly all actives have a fitted effect of over 15% in size); conditions: 1A2-DRE human hepatoma cells, luciferase, 24 h; activation: stronger effect = higher value
# Method in brief: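 Induction of CYP1A2 transcription through AhR is detected by luciferase in 1A2-DRE hepatoma cells. Compounds or DMSO act for 24 hr at 37 C before a 30 min One-Glo step at room temperature.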
# [18] = molecular target: Peroxisome proliferator-activated receptor alpha (Homo sapiens) (UniProt Q07869); experiment: qHTS assay for small molecule agonists of the peroxisome proliferator-activated receptor alpha (PPARalpha) signaling pathway (AID 651778; active = well fitted curve in the direction sought with a large enough effect; an effect the other way counts as inactive or inconclusive); conditions: PathHunter PPARalpha complementation, chemiluminescence, 6 h; max response: stronger effect = higher value
# Method in brief: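 Cells plated at 2,000/well and held overnight at 37 C, 5% CO2, then compound added by pin tool for 6 hr; after PathHunter detection reagent and 60 min at room temperature, chemiluminescence from enzyme complementation was read.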
# [19] = qHTS assay for small molecule agonists of the antioxidant response element (ARE) signaling pathway measured by Nrf2-dependant transcriptional activity (AID 720636; active = well fitted curve in the direction sought with a large enough effect in the repeat runs; an effect the other way counts as inactive or inconclusive;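 note: HepG2 cells with an ARE-driven luciferase reporter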)
# Method in brief: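 We exposed ARE-luc HepG2 cells, seeded in assay medium with 1% dialyzed FBS and allowed 6 hr to adhere, to test compounds overnight (16 hr, 37 C) before measuring luciferase with ONE-Glo.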
# [20] = qHTS assay for small molecule agonists of the antioxidant response element (ARE) signaling pathway measured by Nrf2-dependant transcriptional activity - cell viability counter screen (AID 720653; active = well fitted curve in the direction sought with a large enough effect in the repeat runs; an effect the other way counts as inactive or inconclusive); conditions: ARE-bla HepG2 viability, CellTiter-Glo ATP luminescence, 16 h; max response: stronger effect = lower value
# Method in brief: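 ARE-bla HepG2 cells (2,000/well) rested 5 hrs at 37C/5% CO2, then exposed to compounds in DMSO for 16 hrs. Viability was read in the same wells as intracellular ATP by luminescence, 30 min at room temperature after reagent addition.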
# [21] = qHTS assay for cell viability of HEK293 cells (AID 743288; active = well fitted curve in the direction sought with a large enough effect; an effect the other way counts as inactive or inconclusive; note: nearly all actives have a fitted effect of over 50% in size); conditions: ATP luminescence (CellTiter-Glo), 18 h; max response: stronger effect = lower value
# Method in brief: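 Parental HEK293 cells, 2,000 per well, preincubated at least 5 h at 37 C, then exposed to compounds in DMSO for 18 h at 37 C. Viability by CellTiter-Glo ATP luminescence after 30 min at room temperature.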
# [22] = qHTS assay for cell viability of the p53RE-bla HCT-116 cell line (AID 743292; active = well fitted curve in the direction sought with a large enough effect; an effect the other way counts as inactive or inconclusive; note: nearly all actives have a fitted effect of over 55% in size)
# Method in brief: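 In this qHTS counter-screen, metabolically competent p53RE-bla HCT-116 cells were counted via their ATP content. Compounds were applied for 16 h at 37 C and luciferase-coupled luminescence was measured.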
# [23] = molecular target: Nuclear receptor subfamily 1 group I member 2 (Rattus norvegicus) (UniProt Q9R1A7); experiment: qHTS assay for small molecule activators of the rat pregnane X receptor (rPXR) signaling pathway (AID 651751; call rule not given here); conditions: rPXR reporter cells, luciferase (One-Glo), 24 h
# [24] = qHTS assay for small molecule activators of the human pregnane X receptor (PXR) signaling pathway (AID 720659; call rule not given here)
# Peroxisome proliferator-activated receptor delta (Homo sapiens), sequence (Q03181 whole entry, looked up): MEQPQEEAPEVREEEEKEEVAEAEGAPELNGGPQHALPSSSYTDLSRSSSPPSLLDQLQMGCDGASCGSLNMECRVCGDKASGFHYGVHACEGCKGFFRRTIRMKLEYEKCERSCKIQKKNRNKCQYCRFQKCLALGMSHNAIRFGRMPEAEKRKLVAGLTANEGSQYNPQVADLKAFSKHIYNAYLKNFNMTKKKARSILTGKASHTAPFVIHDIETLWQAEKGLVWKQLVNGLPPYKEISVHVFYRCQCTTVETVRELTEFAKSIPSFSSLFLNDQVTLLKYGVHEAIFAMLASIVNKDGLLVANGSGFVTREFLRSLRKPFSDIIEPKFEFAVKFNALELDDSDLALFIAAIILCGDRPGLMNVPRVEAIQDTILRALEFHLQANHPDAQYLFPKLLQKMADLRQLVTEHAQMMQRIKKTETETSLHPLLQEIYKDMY
# Retinoic acid receptor RXR-alpha (Homo sapiens), sequence (P19793 whole entry, looked up): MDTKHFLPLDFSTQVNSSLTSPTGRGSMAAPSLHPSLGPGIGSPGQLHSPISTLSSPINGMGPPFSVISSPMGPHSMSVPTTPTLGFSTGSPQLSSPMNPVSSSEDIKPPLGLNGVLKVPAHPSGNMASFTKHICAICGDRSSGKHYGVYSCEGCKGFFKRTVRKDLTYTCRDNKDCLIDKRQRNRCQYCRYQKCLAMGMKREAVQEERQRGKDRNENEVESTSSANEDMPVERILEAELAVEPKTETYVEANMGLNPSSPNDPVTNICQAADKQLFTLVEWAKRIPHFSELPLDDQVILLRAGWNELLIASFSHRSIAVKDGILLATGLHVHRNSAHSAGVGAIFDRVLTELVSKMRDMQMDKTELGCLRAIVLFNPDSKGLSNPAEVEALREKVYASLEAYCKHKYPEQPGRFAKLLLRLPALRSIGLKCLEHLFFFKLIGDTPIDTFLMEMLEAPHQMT
# Thyroid hormone receptor beta (Homo sapiens), sequence (P10828 whole entry, looked up): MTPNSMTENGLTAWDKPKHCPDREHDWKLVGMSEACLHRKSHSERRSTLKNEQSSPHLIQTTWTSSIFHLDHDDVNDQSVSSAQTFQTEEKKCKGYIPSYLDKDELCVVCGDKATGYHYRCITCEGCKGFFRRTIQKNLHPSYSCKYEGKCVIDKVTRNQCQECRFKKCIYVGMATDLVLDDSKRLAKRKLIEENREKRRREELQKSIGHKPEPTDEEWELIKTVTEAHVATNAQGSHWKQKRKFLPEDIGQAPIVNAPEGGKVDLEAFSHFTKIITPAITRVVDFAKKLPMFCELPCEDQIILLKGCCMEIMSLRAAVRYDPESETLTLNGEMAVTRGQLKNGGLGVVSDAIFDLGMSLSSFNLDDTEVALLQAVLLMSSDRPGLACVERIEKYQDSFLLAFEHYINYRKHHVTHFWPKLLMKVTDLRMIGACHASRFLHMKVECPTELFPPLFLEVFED
# Peroxisome proliferator-activated receptor gamma (Homo sapiens), sequence (P37231 whole entry, looked up): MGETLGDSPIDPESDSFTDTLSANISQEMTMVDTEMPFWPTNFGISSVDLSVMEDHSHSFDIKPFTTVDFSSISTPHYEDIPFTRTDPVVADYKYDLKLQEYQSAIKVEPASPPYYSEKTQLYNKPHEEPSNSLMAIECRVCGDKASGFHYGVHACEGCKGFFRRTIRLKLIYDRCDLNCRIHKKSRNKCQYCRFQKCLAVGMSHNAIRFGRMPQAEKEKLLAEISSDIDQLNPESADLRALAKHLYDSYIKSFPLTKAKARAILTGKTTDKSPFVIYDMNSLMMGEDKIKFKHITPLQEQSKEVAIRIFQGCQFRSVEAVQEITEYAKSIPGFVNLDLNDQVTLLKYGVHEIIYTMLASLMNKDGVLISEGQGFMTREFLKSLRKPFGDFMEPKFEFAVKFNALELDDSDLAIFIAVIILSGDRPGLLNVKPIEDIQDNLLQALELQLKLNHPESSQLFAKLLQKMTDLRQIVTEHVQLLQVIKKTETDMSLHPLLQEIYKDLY
# Vitamin D3 receptor (Homo sapiens), sequence (P11473 whole entry, looked up): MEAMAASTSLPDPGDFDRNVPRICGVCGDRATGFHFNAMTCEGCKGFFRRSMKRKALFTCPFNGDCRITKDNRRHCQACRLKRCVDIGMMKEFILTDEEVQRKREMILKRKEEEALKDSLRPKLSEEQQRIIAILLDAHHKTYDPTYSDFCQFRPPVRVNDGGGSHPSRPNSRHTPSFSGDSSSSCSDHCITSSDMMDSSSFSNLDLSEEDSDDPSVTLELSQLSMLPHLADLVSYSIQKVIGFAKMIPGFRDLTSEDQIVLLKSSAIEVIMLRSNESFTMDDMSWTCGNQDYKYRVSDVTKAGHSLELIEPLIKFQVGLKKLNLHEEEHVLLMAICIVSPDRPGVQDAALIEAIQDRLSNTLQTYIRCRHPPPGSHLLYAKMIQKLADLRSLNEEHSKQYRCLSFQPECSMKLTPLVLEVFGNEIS
# Peroxisome proliferator-activated receptor alpha (Homo sapiens), sequence (Q07869 whole entry, looked up): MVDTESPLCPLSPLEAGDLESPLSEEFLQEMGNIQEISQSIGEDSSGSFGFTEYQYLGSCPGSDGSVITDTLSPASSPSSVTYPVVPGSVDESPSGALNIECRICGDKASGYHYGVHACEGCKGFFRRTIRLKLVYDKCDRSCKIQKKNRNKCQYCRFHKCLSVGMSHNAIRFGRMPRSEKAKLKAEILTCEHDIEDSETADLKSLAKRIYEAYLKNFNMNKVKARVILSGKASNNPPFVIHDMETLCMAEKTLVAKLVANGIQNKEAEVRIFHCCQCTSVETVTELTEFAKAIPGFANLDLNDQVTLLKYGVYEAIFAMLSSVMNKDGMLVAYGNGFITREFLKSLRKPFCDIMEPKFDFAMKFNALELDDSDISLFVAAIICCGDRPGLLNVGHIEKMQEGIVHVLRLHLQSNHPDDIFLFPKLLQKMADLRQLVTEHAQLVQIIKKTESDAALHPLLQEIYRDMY
# Nuclear receptor subfamily 1 group I member 2 (Rattus norvegicus), sequence (Q9R1A7 whole entry, looked up): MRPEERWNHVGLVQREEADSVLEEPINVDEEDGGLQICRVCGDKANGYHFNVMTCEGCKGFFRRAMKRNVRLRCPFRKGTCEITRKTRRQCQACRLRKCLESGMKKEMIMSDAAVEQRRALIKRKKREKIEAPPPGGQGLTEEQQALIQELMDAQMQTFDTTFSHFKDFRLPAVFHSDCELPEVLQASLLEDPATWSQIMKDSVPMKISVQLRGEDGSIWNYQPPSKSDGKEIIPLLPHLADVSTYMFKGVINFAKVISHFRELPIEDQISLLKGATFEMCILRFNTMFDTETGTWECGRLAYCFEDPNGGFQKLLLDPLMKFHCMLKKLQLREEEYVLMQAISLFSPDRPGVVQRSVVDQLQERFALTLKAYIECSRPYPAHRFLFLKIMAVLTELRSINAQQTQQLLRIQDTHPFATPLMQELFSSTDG
compound,measurement,setting,value
CC(=NC#N)N(C)Cc1ccc(Cl)nc1,outcome,[1],inactive
same,max response,[2],24.8%
same,Potency,[3],inactive
same,Potency,[4],inactive
same,Potency,[5],inactive
same,Potency,[6],inactive
same,outcome,[7],inactive
same,max response,[8],-1.69%
same,Potency,[9],inactive
same,Potency,[10],inactive
same,max response,[11],-1.52%
same,max response,[12],-19.1% (inactive)
same,activity change % (negative = inhibition),[13],-1.79% (inactive)
same,Potency,[14],inactive
same,activation,[15],-5.43% (inactive)
same,activation,[16],-0.278% (inactive)
same,activation,[17],0.519% (inactive)
same,max response,[18],-1.88% (inactive)
same,Potency,[19],inactive
same,max response,[20],-5.31% (inactive)
same,max response,[21],-11.8% (inactive)
same,Potency,[22],inactive
same,max response,[23],2.55% (inactive)
same,outcome,[24],inactive
Cc1ccc(N(C)C)cc1,outcome,[1],inactive
O=C1NC(=O)c2cc([N+](=O)[O-])ccc21,outcome,[1],inactive
C=C(C)C(=O)OCCN(C)C,outcome,[1],inactive
CO,outcome,[1],inactive
same,Potency,[14],42.2 µM (active)
[CH3][Sn]([CH3])([Cl])[Cl],outcome,[1],inactive
same,max response,[2],1.89%
same,Potency,[3],inactive
same,Potency,[4],inactive
same,Potency,[5],inactive
same,Potency,[6],inactive
same,outcome,[7],inactive
same,Potency,[9],inactive
same,Potency,[10],inactive
same,max response,[11],-2.31%
same,max response,[12],-24.3% (inactive)
same,activity change % (negative = inhibition),[13],0.969% (inactive)
same,activation,[16],0.645% (inactive)
same,activation,[17],-0.285% (inactive)
same,max response,[18],-1.2% (inactive)
same,Potency,[19],inactive
same,max response,[20],3.28% (inactive)
same,max response,[21],-9.37% (inactive)
same,Potency,[22],inactive
same,max response,[23],-0.47% (inactive)
same,outcome,[24],inactive
